MEKK2 mut-MEK5: MEK5 binding signal on mutant MEKK2 PB1, primary screen, biochemical, multiplex bead flow cytometry, Alexa488-MEK5; Alexa488-MEK5 binding to MEKK2 mutant; percent response, % at 10 µM; hit rate 0.35% among 290,000; in the data active means percent response above about 24%, passing the limit was not always enough
MEKK3 PB1 HTS: modulators of MEKK3-MEK5 PB1 binding, primary screen, biochemical, wildtype MEKK3, multiplex bead flow cytometry, Alexa488-MEK5. hit rate 1.4% among 290,000. binding response (% of control), % at 10 µM. Mitogen-activated protein kinase kinase kinase 3 (Homo sapiens), Q99759. bead-based flow cytometry, Alexa488-MEK5 binding to MEKK3; actives lie on both sides; 0 = blocked by unlabeled MEK5, 100 = vehicle;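 active means binding response more than 3 SD above or below the average of its plate-row segment, actives on both sides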;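 further: Alexa488 bead fluorescence after subtracting the streptavidin-only scavenger bead signal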
CHT block: inhibitors of human choline transporter CHT | High affinity choline transporter 1 (Homo sapiens), Q9GZV3 | CHT-expressing cells, membrane potential dye, choline response; active compounds read low | hit rate 0.86% among 310,000 | AID 488975, 2010 | B-score at 10 µM;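 active means B-score over 3 SD under the library average, and starting fluorescence ratio not unusually high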;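 further: choline stimulus applied at its EC90 after an EC20 pre-addition; B-score computed on integrated fluorescence ratio after choline addition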
Target sequence (Q9GZV3 whole entry, looked up): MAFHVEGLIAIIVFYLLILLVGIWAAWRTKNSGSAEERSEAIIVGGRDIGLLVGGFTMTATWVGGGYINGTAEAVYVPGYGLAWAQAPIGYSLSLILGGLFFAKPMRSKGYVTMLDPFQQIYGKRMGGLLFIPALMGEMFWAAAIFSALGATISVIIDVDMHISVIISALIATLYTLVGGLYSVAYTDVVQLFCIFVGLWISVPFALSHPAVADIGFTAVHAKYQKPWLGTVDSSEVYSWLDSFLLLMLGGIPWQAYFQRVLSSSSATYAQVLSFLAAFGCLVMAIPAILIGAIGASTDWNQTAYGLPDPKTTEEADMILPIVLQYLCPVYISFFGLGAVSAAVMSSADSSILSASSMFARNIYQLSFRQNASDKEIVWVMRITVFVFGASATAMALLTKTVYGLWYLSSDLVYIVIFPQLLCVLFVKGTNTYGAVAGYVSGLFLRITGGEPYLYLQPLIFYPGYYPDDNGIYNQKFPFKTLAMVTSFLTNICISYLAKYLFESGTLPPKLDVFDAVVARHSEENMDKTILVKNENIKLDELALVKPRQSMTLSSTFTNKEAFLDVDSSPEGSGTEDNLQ
MEKK2wt PB1 HTS: modulators of MEK5 binding to wildtype MEKK2, primary screen, biochemical, multiplex bead flow cytometry, Alexa488-MEK5; hit rate 1.1% among 290,000; Mitogen-activated protein kinase kinase kinase 2 (Homo sapiens), Q9Y2U5; Alexa488-MEK5 binding to MEKK2 WT; actives lie on both sides; binding response (% of control), % at 10 µM; in the data active means binding response below about 67% or above about 130%
Mot1-301 SUMO: yeast Mot1-301 growth rescue at high temperature, primary screen, SUMOylation pathway inhibitor project, S. cerevisiae, ATP luminescence, 38.5C; growth rescue, % at 18.8 µM; S. cerevisiae Mot1-301 growth rescue; percent above DMSO median, 100 means doubled; hit rate 1% among 320,000;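 active means every valid replicate shows activation above 250% relative to neutral control wells; inactive means the rest, any valid replicate at or below 250%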
CHT allo act: CHT positive allosteric modulators, primary screen, cell-based, membrane potential dye, choline EC20 | High affinity choline transporter 1 (Homo sapiens), Q9GZV3 | CHT-expressing cells; active compounds read high; LV-AA mutant CHT in HEK293 cells | B-score at 10 µM | hit rate 0.49% among 310,000 | AID 488977, 2010;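 active means initial fluorescence not abnormally high and integrated response B-score, plate-corrected, over 3 SD above library mean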
CHT block conf: CHT inhibitors, confirmation, cell-based, membrane potential dye, duplicate. shares compounds with CHT block. CHT-expressing cells, choline membrane potential dye; LV-to-AA substituted CHT, HEK293 cells. CHT activity remaining % of control (active compounds read low), % at 10 µM. hit rate 70% among 2,400;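 active means choline transporter activity left, mean of duplicates at 10 µM, below buffer-only control mean minus 3 SD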;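 further: depolarization triggered by choline at its EC90 following an EC20 pre-addition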
HEK293 CHT ctr: membrane potential effects in parental HEK293, counter-screen for CHT inhibitor project, cell-based, membrane potential dye | shares compounds with CHT block | choline response; active = decrease or increase beyond buffer ±3SD | AID 493222, 2011 | hit rate 4% among 2,400 | membrane potential ratio readout (active if shifted either direction beyond buffer ±3SD; no single direction) at 10 µM;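 further: parental cells lack the transporter so any hit is non-specific; ratio is peak minus trough fluorescence over baseline after EC90 choline challenge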
CHT act confirm: CHT activators, confirmation, cell-based, membrane potential dye, duplicate | shares compounds with CHT allo act | CHT-expressing cells, membrane potential dye fluorescence (FDSS); % of choline EC20–EC90 response window; HEK293 expressing CHT LV-AA mutant; choline added at its EC20 | activation, % at 10 µM | hit rate 91% among 2,500;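 active means primary screen active, with duplicate mean activation above negative control mean plus 3 SD, cut at about 11% in these data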
HEK293 MP dye: membrane potential response in parental HEK293 cells, counter-screen for CHT activator project, cell-based, membrane potential dye; AID 623908, 2012; ratio readout change at 10 µM, hits read low; membrane potential dye fluorescence (FDSS); measured after EC20 choline addition; hit rate 62% among 2,500; shares compounds with CHT allo act;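 active means duplicate-averaged ratio beyond 3 SD from buffer wells, up or down, though filed actives are nearly all decreases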
Hits are given with their value; 0 = inactive; - = no result shown; ! = a repeat was not active. Only some compounds are listed: those with a hit (about 4.1% of all), similar ones and a draw of the others.

SMILES | MEKK2 mut-MEK5 | MEKK3 PB1 HTS | CHT block | MEKK2wt PB1 HTS | Mot1-301 SUMO | CHT allo act | CHT act confirm | HEK293 MP dye | others
CCc1c(C)nc(N)nc1N1N=C1SCCOc1ccccc1 | 0 | 0 | -7.7 | 0 | 0 | 0 | - | - | CHT block conf=12%;HEK293 CHT ctr=0
O=c1cccc2n1C[C@@H]1C[C@@H]2CN(CC(O)c2ccc([N+](=O)[O-])cc2)C1 (stereo partly drawn) | 0 | 0 | 0 | 0 | 0 | 0 | - | -
CCc1cc2c(N3CCN(C)CC3)ncnc2s1 | 0 | 0 | 0 | 0 | 0 | 0 | - | -
N=C1c2ccccc2CN1c1ccc(F)c([N+](=O)[O-])c1 | 0 | 0 | 0 | 0 | 0 | 0 | 46 | -26
Cc1ccc(OCCSC2=NN2c2cc(C)nc(N)n2)cc1 | 0 | 0 | -11 | 0 | 0 | 0 | - | - | CHT block conf=23%;HEK293 CHT ctr=0
COc1ccc(NC(=O)c2cc([N+](=O)[O-])ccc2N2CCNCC2)cc1 | - | - | 0 | - | 0 | 0 | 54 | -59
Cc1cc(C)n2nc(C)[n+](C)c2n1 | 0 | 0 | 0 | 0 | 0 | 8 | 60 | -34
CCc1cc(=O)oc2c(C)c(OCC(=O)N3C[C@H]4C[C@@H](C3)c3cccc(=O)n3C4)ccc12 | 0 | 0 | 0 | 0 | 0 | 0 | - | -
CCn1c(=O)n(CC)c2cc([N+](=O)[O-])c(N3CCNCC3)cc21 | 0 | 0 | 0 | 0 | 0 | 0 | - | -
N=C1c2ccccc2CN1CC(=O)c1ccccc1 | 0 | 0 | 0 | 0 | 0 | 0 | - | -
N#Cc1ccccc1NC(=O)CN1CC=C(c2ccccc2)CC1 | 0 | 0 | 0 | 0 | 0 | 0 | - | -
Cc1ccc(OC(F)F)c(N2C(=O)C3C4CCC(O4)C3C2=O)c1 (stereo not drawn) | - | - | - | - | 0 | - | - | -
COC(=O)C1=C(c2c(C)noc2C)C[C@@H]2CC[C@H]1N2C(=O)NCCCOC(C)C | - | - | - | - | 0 | - | - | -
Nc1ccc2ccc3cccc[n+]3c2c1 | 0 | 0 | 0 | 0 | 0 | 0 | - | -
CC(C)c1ccccc1NC1=NCCCS1 | 0 | 0 | 0 | 0 | 0 | 0 | - | -
CCC(C)N1C(=O)/C(=C/c2ccc3c(c2)CCN3CCCCl)C(=O)NC1=S (stereo not drawn) | 0 | 0 | -5.9 | 0 | 0 | 0 | - | - | CHT block conf=0;HEK293 CHT ctr=0
N#CC(C#N)=Cc1ccc(N2CCCC2)cc1 | 0 | 0 | 0 | 0 | 0 | 0 | - | -
Cc1ccc(N2C(=O)NC(=O)/C(=C/C=C/c3ccco3)C2=O)cc1 | 0 | 0 | 0 | 0 | 0 | 0 | - | -
CCOC(=O)c1c(N)n(CCN2CCCCC2)c2nc3ccccc3nc12 | 0 | 0 | 0 | 0 | 0 | 0 | 29 | -42
Cc1ccccc1-n1c(O)c(/C=C2/C(c3ccccc3)=Nc3ccccc32)c(=O)[nH]c1=O | 0 | 0 | -5.2 | 0 | 0 | 0 | - | - | CHT block conf=53%;HEK293 CHT ctr=0
COc1c(/C=C2/C(=O)NC(=O)N(C)C2=O)c(CCN(C)C(=O)c2ccccc2)cc2c1OCO2 | 0 | 0 | -6.5 | 0 | 0 | 0 | - | - | CHT block conf=57%;HEK293 CHT ctr=0
O=C(c1ccco1)c1cn(Cc2ccccc2)c2ccccc12 | 0 | 0 | 0 | 0 | 0 | 7.4 | 23 | 0
CN1CCN(c2ncnc3c2cnn3C)CC1 | 0 | 0 | 0 | 0 | 0 | 0 | 52 | -59
O=[N+]([O-])c1ccc(C[n+]2c(-c3ccccc3)cc(-c3ccccc3)cc2-c2ccccc2)cc1 | - | - | 0 | - | 0 | 0 | 49 | -47
CCOC(=O)c1ccc(-[n+]2c(-c3ccccc3)cc(-c3ccccc3)cc2-c2ccccc2)cc1 | - | - | 0 | - | 0 | 7.7 | 63 | 0
SMILES | MEKK2 mut-MEK5 | MEKK3 PB1 HTS | CHT block | MEKK2wt PB1 HTS | Mot1-301 SUMO | CHT allo act | CHT act confirm | HEK293 MP dye | others
Cc1cccc(N2CCc3c2nc2ccccc2c3N)c1 | 0 | 0 | -9.3! | 0 | 0 | 0 | 33 | -56 | CHT block conf=56%;HEK293 CHT ctr=0
CCCCCn1c(=O)c(C(=O)NCc2ccncc2)c(O)c2ccccc21 | 0 | 0 | 0 | 0 | 0 | 0 | 31 | 0
CCNC(=O)C1OC(n2cnc3c(N)ncnc32)C(O)C1O (stereo not drawn) | 0 | 0 | -6.7 | 0 | - | 0 | - | - | CHT block conf=33%;HEK293 CHT ctr=0
CN1CC[C@@H](c2ccc(F)cc2)[C@H](COc2ccc3c(c2)OCO3)C1 | 0 | 0 | - | 0 | - | - | - | -
CC(=NCCCn1ccnc1)c1c(O)n(C)c(=O)n(C)c1=O | 0 | 0 | 0 | 0 | 0 | 0 | 48 | -34
O=[N+]([O-])c1ccc(N2CCNCC2)cc1NCC1CCCO1 (stereo not drawn) | 0 | 0 | 0 | 0 | 0 | 9 | 56 | -66
Clc1ccc(CCC(Cn2ccnc2)Sc2c(Cl)cccc2Cl)cc1 (stereo not drawn) | - | - | 0 | - | 0 | 0 | 30 | -27
C/C(=N\N1CCN(C)CC1)c1c(O)n(Cc2ccccc2)c(=O)[nH]c1=O | 0 | 0 | 0 | 0 | 0 | 0 | - | -
O=C1CNC(c2ccccc2Cl)c2cc(Br)ccc2N1 (stereo not drawn) | 0 | 0 | 0 | 0 | 0 | 0 | - | -
Cc1ccc(NP(=O)(Nc2ccc(C)cc2)Oc2ccccc2)cc1 | 0 | 0 | 0 | 0 | 0 | 0 | - | -
CC[C@H](C)[C@@H]1O[C@@]2(C=CC1C)CC1C[C@@H](CC=C(C)C(O[C@H]3CC(OC)C(O[C@H]4CC(OC)C(O)C(C)O4)C(C)O3)C(C)C=CC=C3CO[C@@H]4C(O)C(C)=C[C@@H](C(=O)O1)[C@]34O)O2 (stereo partly drawn) | - | - | 0 | - | 0 | 0 | - | -
CN1CCc2nc3sc(C#N)c(N)c3c(-c3cccs3)c2C1 | 0 | 0 | 0 | 0 | 0 | 8.5 | 39 | -59
C[n+]1c(-c2ccccc2)cc(-c2ccc(Cl)cc2)cc1-c1ccccc1 | 0 | 0 | 0 | 0 | 0 | 7.2 | 30 | -29

Assay outcomes (PubChem)
